# Screening data (PubChem BioAssay)
# Sampled rows, rich in hits. Any-hit rate of the full collection: about 13%.
# USP30 inh: blocks human USP30 ubiquitin-rhodamine cleavage; AID 1645860; Q70CQ3; purified USP30, Ub-rhodamine cleavage fluorescence; inhibition, % at 25 µM; hit rate 5.3% among 47,000
# OTUD3 block: inhibitors of human OTUD3 deubiquitinase; Q5T2D3; inhibition, % at 25 µM; purified OTUD3, Ub-rhodamine fluorescence, 2 h; AID 1645858; hit rate 0.7% among 47,000
# USP8 inh: inhibitors of human USP8 deubiquitinase; hit rate 4.2% among 47,000; inhibition, % at 20 µM; purified USP8, Ub-rhodamine cleavage fluorescence, 30 min; AID 1645853; P40818
# USP28 block: human USP28 deubiquitinase inhibition. Q96RU2. purified USP28, Ub-rhodamine cleavage fluorescence, 30 min. inhibition, % at 25 µM. hit rate 3% among 47,000. AID 1645857
# USP10 block: inhibitors of human USP10 deubiquitinase; Q14694; purified USP10, Ub-rhodamine fluorescence, 60 min; inhibition, % at 20 µM; hit rate 1.1% among 47,000; AID 1645856
# USP17 block: human USP17-like deubiquitinase inhibition; A8MUK1; purified USP17, Ub-rhodamine cleavage fluorescence, 3 h; inhibition, % at 50 µM; hit rate 6.5% among 47,000
# Target sequence (A8MUK1 whole entry, looked up): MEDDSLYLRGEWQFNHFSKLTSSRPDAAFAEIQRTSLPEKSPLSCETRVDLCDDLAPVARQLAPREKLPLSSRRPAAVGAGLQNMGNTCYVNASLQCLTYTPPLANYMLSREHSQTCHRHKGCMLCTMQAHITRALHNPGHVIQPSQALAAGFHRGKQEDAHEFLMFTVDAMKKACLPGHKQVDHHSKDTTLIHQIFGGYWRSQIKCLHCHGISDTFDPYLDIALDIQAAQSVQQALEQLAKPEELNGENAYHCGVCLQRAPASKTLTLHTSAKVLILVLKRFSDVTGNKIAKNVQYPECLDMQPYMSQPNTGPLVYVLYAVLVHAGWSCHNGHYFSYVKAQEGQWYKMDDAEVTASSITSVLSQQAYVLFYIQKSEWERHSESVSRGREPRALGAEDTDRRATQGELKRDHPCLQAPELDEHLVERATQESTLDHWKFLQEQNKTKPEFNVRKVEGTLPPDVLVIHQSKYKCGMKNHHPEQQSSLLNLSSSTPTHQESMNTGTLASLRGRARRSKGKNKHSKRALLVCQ
# * = called active by the depositor; i = inactive; nt = not tested or not shown. No stated cut-off is given here; in the data, active means inhibition above about 30%; inactive means the rest.
SMILES,USP30 inh,OTUD3 block,USP8 inh,USP28 block,USP10 block,USP17 block
O=C(Nc1nnc2n1CCCS2)c1cc2ccccc2o1,14,5,-185,51*,0,-21
CCCc1nc(-c2ccccc2OCC(=O)Nc2ccccc2OC)no1,nt,-1,7,nt,8,-4
O=C(Nc1ccc2c(c1)OCCCO2)c1cc(=O)[nH]c2ccccc12,nt,-1,1,nt,3,46*
O=C(NCC1(O)CCc2ccccc21)c1ccc2c(c1)OCO2 (centres undefined),33*,18,-1,10,6,15
Cc1ccc(CNC(=O)C2CCCN(c3cnc4nccnc4c3)C2)cc1 (centres undefined),i,-190,-180,-248,-5,-138
CC(C(=O)Nc1ccc(F)cc1)n1cnc2nc(N3CCCCC3)ncc2c1=O (centres undefined),-112,-57,32*,-95,-4,-23
COc1cccc(-n2c(=O)c(C(=O)NCc3ccccc3)c(O)c3cccnc32)c1,3,6,80*,4,-1,2
O=C(NC1CCCC1)c1nc(C(=O)N2CCc3ccccc3C2)cs1,-15,-3,0,4,-1,0
CCOC(=O)c1cnn(-c2nc3ccccc3s2)c1N=CN(C)C,97*,9,11,69*,4,70*
COc1cccc(NC(=O)Cn2cc(C(=O)c3ccc(C)cc3)c(=O)c3cc(Cl)ccc32)c1,-20,0,73*,19,43*,-3
CCCn1c(CCC(=O)Nc2ccccc2C)nc2cc(S(=O)(=O)N3CCOCC3)ccc21,-7,-6,0,-2,-4,-4
Cc1ccc(C)c(N2CCN(C(=O)C3CCCN(S(=O)(=O)c4cccs4)C3)CC2)c1 (centres undefined),-31,-1,14,2,0,-13
NS(=O)(=O)c1ccc(NC(=O)c2sccc2Oc2ccc(F)cc2[N+](=O)[O-])cc1,61*,-4,-4,32*,5,55*
CN1[C@@H](CCC(=O)N2CCC(O)CC2)CNC(=O)[C@@H]2[C@H]1CCN2Cc1cccc(OC(F)(F)F)c1,-31,-13,35*,3,-1,-76
CC(=O)c1c(C2CC2)[nH]c2ncccc12,20,5,1,6,1,4
CC(=O)NC(Cc1ccc(C)cc1)C(=O)NC1CCN(C(=O)C2CC2)CC1 (centres undefined),3,-4,6,-1,0,3
Cc1noc(C)c1COc1cccc(C(=O)Nc2cc(Cl)ccc2-n2cncn2)c1,4,-1,0,52*,1,38*
O=c1c(Nc2cccc(F)c2)nc2ccncc2n1Cc1ccccc1,24,-9,-5,-3,-2,67*
COc1cnc(SCc2ccc(Cl)cc2)[nH]c1=O,1,-1,0,2,3,1
O=C(NC(Cc1ccccc1)c1nc2ccccc2[nH]1)C1CCC1 (centres undefined),11,10,63*,12,-1,17
COc1ccc(C(=O)c2c[nH]c3ccccc3c2=O)cc1,nt,14,4,nt,2,32*
NC1=NC(c2ccccc2)n2c(nc3cc4c(cc32)OCCCO4)N1 (centres undefined),-9,-9,-9,-2,-1,-4
CCOC(=O)c1ccc(NC(=O)C2CCN(c3nccc4sccc34)CC2)cc1,-61,-16,54*,18,4,15
O=C(COc1cccc(-c2noc(-c3ccc([N+](=O)[O-])cc3)n2)c1)Nc1ccccc1,0,0,9,-2,22,1
O=C(/C=C/c1ccc(Cl)cc1)N1CCc2ccccc2C1,5,0,3,0,4,nt
SMILES,USP30 inh,OTUD3 block,USP8 inh,USP28 block,USP10 block,USP17 block
COc1ccc(C)cc1NC(=O)NCCc1cn(C)c2ncccc12,5,-2,10,16,0,2
O=C(Cc1cccnc1)Nc1ccc(N2CCN(C3CCCC3)C2=O)nc1,-101,-20,37*,-19,-3,3
NS(=O)(=O)c1cc(C(=O)OCC(=O)Nc2ccc(N3CCOCC3)cc2)ccc1Cl,14,7,21,-1,6,34*
O=C(c1ccccc1[N+](=O)[O-])N1c2ncnn2C(c2ccccc2)CC1c1ccccc1 (centres undefined),-8,-9,-85,-4,3,0
COc1ccc(NC(=O)Cn2c(=O)n(-c3ccc(CC(=O)NCCc4ccccc4)cc3)c(=O)c3ccccc32)cc1,19,7,28,11,8,16
CC1(C)O[C@@H](C2CCN(Cc3ccccn3)CC2)C2CC1C[C@H](O)[C@@]2(C)O (some centres undefined),-86,-8,-20,-16,-11,-22
COc1ccccc1-n1ccnc(NC(=O)Nc2cccc(F)c2)c1=O,2,-5,-1,-7,1,46*
Cc1ccc(-c2nc(NC(=O)c3c(F)cccc3F)sc2C)cc1Cl,23,11,24,9,3,37*
O=C1CC(C(=O)Nc2ccc3c(c2)OCO3)n2ncnc2N1 (centres undefined),16,10,-18,9,3,-9
Cc1cccc(C(=O)Nc2ccc(Sc3ccccc3Cl)cc2)c1,21,7,10,11,11,13
Cc1ccc(NC(=O)Cn2c(=O)n(CCC(=O)NCCc3ccccc3)c(=O)c3ccccc32)cc1C,13,13,23,0,32*,11
COc1ccc2nc(Nc3nc(-c4cnc(N5CCOCC5)nc4C)cc(=O)[nH]3)nc(C)c2c1,10,2,1,2,-1,52*
CCOC(=O)N1CCC(=O)N(CC)C[C@H]2CN(C)c3ccccc3[C@@H]21,-25,-5,-17,-2,-7,-11
COc1ccc(Cn2nnc(C(=O)N3CCCCC3)c2-n2cccc2)cc1,-61,-4,8,-5,-6,30*
O=C(c1ccccc1)N1CCN(C(=O)c2cc(-c3ccncc3)n[nH]2)CC1,0,-1,9,-4,6,3
Cc1ccccc1C1CC(=O)Nc2c1c(C)nn2-c1ccc2nnc(C)n2n1 (centres undefined),29,14,2,18,3,11
CC(=O)c1ccc(NC(=O)c2ccc(N3CCCCS3(=O)=O)cc2Cl)cc1,4,8,31*,25,10,52*
CN(C)c1cc(C(=O)NC2CCCCC2)nc2ccnn12,-18,-6,-3,-8,-6,0
COc1ccc(-c2cc(-c3ccccc3)nc(SCC(N)=O)c2C#N)cc1OC,-7,-14,28,-10,22,75*
CC(=O)c1ccc(N2CCN(C(=O)Cn3c(=O)[nH]c4ccccc4c3=O)CC2)cc1,nt,3,2,nt,2,42*
Cc1ccc(S(=O)(=O)Nc2ccc(Cl)cc2)cc1NC(=O)CC(=O)c1ccccc1,-2,-9,51*,7,27,38*
